These results are taken from paper doi:10.1101/2025.08.08.669391.

Targets include AIF1L (UniProt Q9BQI0); B4GALNT4 (UniProt Q76KP1); CCT2 (UniProt P78371); CCT4 (UniProt P50991); MEPE (UniProt Q9NQ76); SF3B1 (UniProt O75533); SMC4 (UniProt Q9NTJ3); SNU13 (UniProt P55769); TPPP3 (UniProt Q9BW30); TRIM28 (UniProt Q13263); XRCC5 (UniProt P13010).
Assay in all cases: cross-linking mass spectrometry
Settings in all cases: DSSO, not determined

Sequence of BCL9 (O00512 whole entry): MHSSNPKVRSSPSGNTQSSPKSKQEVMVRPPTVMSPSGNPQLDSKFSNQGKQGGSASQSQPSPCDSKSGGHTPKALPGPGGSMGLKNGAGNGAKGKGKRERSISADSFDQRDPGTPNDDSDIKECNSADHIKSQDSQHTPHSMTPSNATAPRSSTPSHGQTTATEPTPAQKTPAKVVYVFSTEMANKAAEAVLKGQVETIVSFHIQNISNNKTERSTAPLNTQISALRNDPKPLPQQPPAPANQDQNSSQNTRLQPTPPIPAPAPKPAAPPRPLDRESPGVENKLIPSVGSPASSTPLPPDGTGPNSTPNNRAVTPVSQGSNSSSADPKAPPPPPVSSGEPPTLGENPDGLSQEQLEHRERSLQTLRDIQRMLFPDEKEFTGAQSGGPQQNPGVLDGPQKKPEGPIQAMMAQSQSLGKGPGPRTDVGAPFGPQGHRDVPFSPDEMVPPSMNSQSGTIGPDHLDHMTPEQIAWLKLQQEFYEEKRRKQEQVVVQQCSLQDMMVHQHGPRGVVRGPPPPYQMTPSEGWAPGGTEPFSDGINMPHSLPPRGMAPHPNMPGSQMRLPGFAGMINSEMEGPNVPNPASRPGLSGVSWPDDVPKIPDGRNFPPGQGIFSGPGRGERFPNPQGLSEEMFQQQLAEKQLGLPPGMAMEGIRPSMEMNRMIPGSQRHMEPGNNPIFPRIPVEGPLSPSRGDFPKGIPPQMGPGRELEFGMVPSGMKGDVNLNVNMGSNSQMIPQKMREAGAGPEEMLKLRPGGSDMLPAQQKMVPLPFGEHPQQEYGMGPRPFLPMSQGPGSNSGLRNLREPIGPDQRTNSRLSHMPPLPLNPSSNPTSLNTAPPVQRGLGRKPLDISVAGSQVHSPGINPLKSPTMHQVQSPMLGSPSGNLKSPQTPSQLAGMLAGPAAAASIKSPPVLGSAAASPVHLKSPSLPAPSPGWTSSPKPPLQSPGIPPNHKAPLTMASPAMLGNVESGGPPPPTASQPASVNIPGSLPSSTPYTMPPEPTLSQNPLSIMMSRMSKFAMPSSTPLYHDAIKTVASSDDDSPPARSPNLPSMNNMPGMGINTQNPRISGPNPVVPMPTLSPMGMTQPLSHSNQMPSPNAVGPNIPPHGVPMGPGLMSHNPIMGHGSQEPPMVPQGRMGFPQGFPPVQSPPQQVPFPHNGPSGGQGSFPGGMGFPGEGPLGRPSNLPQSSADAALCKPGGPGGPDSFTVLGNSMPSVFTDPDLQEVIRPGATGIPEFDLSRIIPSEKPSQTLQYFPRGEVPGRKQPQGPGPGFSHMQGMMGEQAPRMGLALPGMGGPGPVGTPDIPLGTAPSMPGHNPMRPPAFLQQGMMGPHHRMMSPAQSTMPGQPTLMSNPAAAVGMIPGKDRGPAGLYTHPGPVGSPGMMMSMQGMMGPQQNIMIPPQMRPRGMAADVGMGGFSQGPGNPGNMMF
Sequence of UniProt O75533 (O75533 whole entry): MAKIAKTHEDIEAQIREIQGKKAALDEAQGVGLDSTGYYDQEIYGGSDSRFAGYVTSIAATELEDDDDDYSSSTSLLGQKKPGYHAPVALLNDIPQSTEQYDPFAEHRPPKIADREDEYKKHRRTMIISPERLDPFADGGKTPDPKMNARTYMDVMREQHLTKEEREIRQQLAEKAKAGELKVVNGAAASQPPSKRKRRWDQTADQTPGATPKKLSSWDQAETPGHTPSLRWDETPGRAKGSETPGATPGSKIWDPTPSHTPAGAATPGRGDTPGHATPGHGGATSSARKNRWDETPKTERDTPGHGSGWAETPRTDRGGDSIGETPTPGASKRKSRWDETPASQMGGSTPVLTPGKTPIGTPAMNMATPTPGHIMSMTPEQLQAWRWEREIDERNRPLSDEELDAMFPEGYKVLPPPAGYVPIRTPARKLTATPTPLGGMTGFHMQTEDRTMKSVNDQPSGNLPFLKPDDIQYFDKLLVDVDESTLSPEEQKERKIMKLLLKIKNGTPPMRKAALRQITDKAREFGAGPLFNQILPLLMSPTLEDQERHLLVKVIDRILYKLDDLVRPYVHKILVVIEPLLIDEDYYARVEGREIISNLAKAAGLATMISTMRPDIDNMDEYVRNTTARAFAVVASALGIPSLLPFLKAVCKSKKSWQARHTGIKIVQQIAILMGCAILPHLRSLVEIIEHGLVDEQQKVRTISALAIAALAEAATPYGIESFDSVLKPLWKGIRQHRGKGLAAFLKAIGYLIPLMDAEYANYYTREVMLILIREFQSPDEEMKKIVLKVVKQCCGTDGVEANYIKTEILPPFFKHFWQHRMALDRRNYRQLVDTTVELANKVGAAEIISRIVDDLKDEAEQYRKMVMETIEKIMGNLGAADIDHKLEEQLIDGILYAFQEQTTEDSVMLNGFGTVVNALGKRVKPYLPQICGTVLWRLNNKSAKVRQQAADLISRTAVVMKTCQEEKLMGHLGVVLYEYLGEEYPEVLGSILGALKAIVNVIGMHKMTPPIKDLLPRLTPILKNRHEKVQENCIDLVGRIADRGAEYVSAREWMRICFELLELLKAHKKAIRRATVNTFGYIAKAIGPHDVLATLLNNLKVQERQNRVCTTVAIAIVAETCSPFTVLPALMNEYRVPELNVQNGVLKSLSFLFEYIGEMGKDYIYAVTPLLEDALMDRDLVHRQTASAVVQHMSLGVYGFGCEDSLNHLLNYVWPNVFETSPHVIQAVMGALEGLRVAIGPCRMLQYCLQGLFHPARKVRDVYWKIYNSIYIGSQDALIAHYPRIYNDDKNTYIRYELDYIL
Sequence of EPHX2 (P34913 whole entry): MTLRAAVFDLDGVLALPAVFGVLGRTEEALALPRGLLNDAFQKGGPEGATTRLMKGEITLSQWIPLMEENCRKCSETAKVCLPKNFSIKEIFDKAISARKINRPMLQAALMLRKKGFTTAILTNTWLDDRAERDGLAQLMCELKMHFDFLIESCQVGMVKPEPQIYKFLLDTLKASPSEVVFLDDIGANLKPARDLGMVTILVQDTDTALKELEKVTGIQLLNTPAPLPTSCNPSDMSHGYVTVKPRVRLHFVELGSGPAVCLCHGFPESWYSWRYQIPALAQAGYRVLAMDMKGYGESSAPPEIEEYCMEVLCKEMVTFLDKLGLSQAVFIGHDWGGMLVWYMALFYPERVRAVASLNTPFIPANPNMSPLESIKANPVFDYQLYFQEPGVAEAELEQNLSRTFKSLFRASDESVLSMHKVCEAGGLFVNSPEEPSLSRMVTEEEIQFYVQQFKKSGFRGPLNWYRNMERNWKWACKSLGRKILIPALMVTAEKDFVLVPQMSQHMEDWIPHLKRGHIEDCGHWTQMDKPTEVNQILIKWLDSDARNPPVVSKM
Sequence of CLEC4F (Q8N1N0 whole entry): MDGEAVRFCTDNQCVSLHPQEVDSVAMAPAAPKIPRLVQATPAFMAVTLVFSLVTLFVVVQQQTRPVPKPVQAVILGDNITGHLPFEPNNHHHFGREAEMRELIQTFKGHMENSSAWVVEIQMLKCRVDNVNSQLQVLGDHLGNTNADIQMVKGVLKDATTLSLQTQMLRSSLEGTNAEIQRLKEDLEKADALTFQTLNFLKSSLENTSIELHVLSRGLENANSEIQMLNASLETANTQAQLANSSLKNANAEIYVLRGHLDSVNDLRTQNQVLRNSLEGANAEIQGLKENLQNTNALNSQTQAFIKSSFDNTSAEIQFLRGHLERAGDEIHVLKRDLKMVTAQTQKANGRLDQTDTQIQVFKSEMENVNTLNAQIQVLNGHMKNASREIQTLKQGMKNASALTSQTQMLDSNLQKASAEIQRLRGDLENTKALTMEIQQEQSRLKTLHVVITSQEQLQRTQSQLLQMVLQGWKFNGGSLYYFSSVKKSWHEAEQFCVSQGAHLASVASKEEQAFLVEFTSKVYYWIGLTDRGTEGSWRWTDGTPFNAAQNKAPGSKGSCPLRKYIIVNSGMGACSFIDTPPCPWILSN
Sequence of UniProt P13010 (P13010 whole entry): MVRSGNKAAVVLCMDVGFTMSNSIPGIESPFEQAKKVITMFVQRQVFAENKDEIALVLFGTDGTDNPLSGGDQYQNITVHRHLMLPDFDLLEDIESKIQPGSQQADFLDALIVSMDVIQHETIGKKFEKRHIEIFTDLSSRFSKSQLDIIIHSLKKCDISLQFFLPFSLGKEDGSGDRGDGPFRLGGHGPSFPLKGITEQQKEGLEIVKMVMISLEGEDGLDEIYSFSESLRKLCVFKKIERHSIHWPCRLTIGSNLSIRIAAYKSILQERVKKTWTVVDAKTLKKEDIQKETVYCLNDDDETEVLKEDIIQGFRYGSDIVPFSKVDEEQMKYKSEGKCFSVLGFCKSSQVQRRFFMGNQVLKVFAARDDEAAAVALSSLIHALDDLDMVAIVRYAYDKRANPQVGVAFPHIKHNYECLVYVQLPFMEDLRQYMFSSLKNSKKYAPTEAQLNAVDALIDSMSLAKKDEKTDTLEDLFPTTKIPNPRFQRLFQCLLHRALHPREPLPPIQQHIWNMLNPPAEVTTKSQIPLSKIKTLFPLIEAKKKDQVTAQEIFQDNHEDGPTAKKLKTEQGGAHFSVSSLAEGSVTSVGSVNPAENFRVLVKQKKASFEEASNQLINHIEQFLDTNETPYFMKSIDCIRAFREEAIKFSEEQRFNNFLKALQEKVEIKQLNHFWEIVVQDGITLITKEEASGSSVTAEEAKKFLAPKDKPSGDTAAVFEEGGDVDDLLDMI
Sequence of VIM (P08670 whole entry): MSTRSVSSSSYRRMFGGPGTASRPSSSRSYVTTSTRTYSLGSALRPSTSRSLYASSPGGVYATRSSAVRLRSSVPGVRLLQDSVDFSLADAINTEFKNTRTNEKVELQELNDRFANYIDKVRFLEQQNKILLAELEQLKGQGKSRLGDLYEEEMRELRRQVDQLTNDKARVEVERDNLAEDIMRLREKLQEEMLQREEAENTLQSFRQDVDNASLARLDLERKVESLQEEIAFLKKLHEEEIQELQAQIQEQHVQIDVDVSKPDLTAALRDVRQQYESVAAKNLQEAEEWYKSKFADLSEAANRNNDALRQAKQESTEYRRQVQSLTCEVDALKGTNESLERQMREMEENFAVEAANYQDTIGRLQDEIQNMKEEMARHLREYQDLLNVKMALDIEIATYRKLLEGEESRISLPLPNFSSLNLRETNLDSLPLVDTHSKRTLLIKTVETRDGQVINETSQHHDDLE

As for CLEC4F, Q8N1N0, in the test with AIF1L, the cross-linked residues result is “K474 - K129”. As to EPRS1, P07814, in the test with B4GALNT4, the cross-linked residues entry is recorded as “K300 - K232”.

Turning to CCT4, P50991, in the test with CCT2, the cross-linked residues result is on record as “K21 - K522”. Turning to TCP1, P17987, in the test with CCT4, the cross-linked residues result is “K126 - K55”. As to EPHX2, P34913, in the test with MEPE, the cross-linked residues result is recorded as “K55 - K369”. For the substance HTATSF1, O43719, in the test with SF3B1, the cross-linked residues result was “K297 - K333”. Turning to SMC2, O95347, in the test with SMC4, the cross-linked residues result was “K580 - K731”. Consider NOP56, O00567, for which, in the test with SNU13, the cross-linked residues result is reported as “K396 - K86”. Regarding VIM, P08670, the cross-linked residues result with TPPP3 is “K223 - K48”. For the substance BCL9, O00512, in the test with TRIM28, the cross-linked residues result is “K1244 - K289”. As to XRCC6, P12956, in the test with XRCC5, the cross-linked residues entry is recorded as “K317 - K282”.
